Assay outcomes from PubChem BioAssay.
Rab9 prom act: activates the Rab9 promoter; Huh7 Rab9 promoter-luciferase reporter, luminescence, 24 h; Potency, µM (series often up to 9.22 µM), hits mostly activators; 320,000 tested, 2.8% active; note: nearly all actives have a fitted effect of over 60% in size
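Huh7 cells stably carrying a Rab9 promoter-luciferase reporter, 1500 cells per well in OP-MEM I with 10% FBS, treated with compound 24 hours at 37C. Luciferase activity read by luminescence after 10 minutes with Amplite reagent.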
NPC1 prom act: NPC1 promoter activation; 320,000 tested, 2.4% active; Potency, µM (highest dose often 9.22 µM), actives largely listed as activators; Huh7 NPC1 promoter luciferase reporter, 24 h; note: nearly all actives have a fitted effect of over 60% in size
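Huh7 reporter cells (NPC1 promoter driving luciferase) are dosed with compound for 24 h at 37 °C, 5% CO2; luciferase detection reagent is then added and luminescence measured after 10 min at ambient temperature.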
SMN2 splice up: increases expression of the SMN2 splice variant; Potency, µM (titrated, usually from 46.1 µM), actives largely listed as activators; 210,000 tested, 2.8% active; HEK293 SMN2-luciferase splicing reporter, luminescence, 30-36 h; note: nearly all actives have a fitted effect of over 55% in size
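HEK293 cells carry an SMN2 minigene-luciferase reporter in which exon 7 inclusion puts luciferase in frame. Cells were seeded at 2000 cells/well, attached for 10-12 hours, then exposed to compounds for 30-36 hours at 37C before ONE-Glo luminescence.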
Luc counter: Kinase-Glo luciferase inhibition (counter-screen). Potency, µM (doses to about 38.3 µM), hits mostly inhibitors. 200,000 tested, 0.28% active. Q27757. Kinase-Glo luciferase, ATP luminescence, 8 min. AID 1379; note: nearly all actives have a fitted effect of over 60% in size
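Recombinant Kinase-Glo luciferase, 10 uM ATP (linear range), luciferin; imidazole pH 7.2 / KCl / MgCl2 / Tween / BSA buffer; 8 min RT; luminescence.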
FLuc modulator: firefly luciferase modulation, counter-screen for miR-21 project; Potency, µM (titrated, usually from 57.5 µM), most hits filed as inhibitors; 360,000 tested, 6.9% active; purified FLuc, Km substrates, luminescence inhibition; P08659; note: nearly all actives have a fitted effect of over 55% in size
Target sequence (P08659 whole entry, looked up): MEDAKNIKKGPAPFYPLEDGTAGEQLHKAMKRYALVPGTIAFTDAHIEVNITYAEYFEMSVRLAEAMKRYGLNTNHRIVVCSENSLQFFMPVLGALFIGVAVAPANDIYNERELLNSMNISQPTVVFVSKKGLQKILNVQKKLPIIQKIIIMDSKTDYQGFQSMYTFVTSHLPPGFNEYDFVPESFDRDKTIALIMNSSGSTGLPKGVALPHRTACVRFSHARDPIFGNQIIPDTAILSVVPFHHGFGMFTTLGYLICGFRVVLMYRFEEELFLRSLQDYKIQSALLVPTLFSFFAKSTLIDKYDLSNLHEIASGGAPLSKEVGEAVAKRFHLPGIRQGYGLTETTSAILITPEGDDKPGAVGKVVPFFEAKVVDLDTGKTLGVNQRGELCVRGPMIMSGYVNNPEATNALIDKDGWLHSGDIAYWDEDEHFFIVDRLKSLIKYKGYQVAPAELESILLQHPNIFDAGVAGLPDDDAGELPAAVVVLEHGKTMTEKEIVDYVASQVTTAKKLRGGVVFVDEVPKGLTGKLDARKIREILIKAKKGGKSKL
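Biochemical qHTS of compounds, final roughly 60 µM downward over six points, against 10 nM purified firefly luciferase using Km concentrations of substrates (10 uM D-luciferin, 10 uM ATP) in Tris acetate pH 7.5 buffer; luminescence output.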
Each line names hits and unclear results; the compound was inactive in the other large screens. In the library only some 7.3% were active in any assay of this set; here they are far more common. Calls come from the whole dose curve; as a rule, active = well fitted curve in the direction sought with a large enough effect; inconclusive = small, poorly fitted or top-dose-only effect, or another doubt; inactive = no such curve, though single readings can be large; an effect the other way counts as inactive or inconclusive.

COc1ccc(CNC(=O)CCS(=O)(=O)c2cc3c4c(c2)CCN4C(=O)CC3)cc1OC	none (no result: Rab9 prom act, NPC1 prom act, SMN2 splice up, Luc counter)
Nc1ccc(-c2ccc3ccccc3n2)cc1	Rab9 prom act 1.3µM, NPC1 prom act 1.5µM, SMN2 splice up 3.2µM (no result: FLuc modulator)
CCC(=O)N1CCc2cc(Br)cc(S(=O)(=O)CCC(=O)NCc3ccccc3)c21	none (no result: Rab9 prom act, NPC1 prom act, Luc counter)
COc1ccc(NC(=O)Cc2coc3cc(C)ccc23)cc1S(=O)(=O)N1CCOCC1	FLuc modulator 15.1µM
Nc1nc(SCC(=O)Nc2ccccc2)[nH]c(=O)c1-c1ccccc1	none
CN1CCN(C(=O)c2cc3sc4ccccc4c3s2)CC1	Rab9 prom act 0.71µM, NPC1 prom act 0.63µM, FLuc modulator 3µM (no result: SMN2 splice up, Luc counter)
Cc1c(C(=O)Nc2cccc(C(F)(F)F)c2)sc2nc3n(c(=O)c12)CCC3	none (no result: Rab9 prom act, NPC1 prom act, SMN2 splice up, Luc counter)
CCc1c(C)sc(NC(=O)c2cc(-c3ccc(OC)cc3)on2)c1C#N	none (no result: Rab9 prom act, NPC1 prom act, Luc counter)
CCCn1cc(S(=O)(=O)c2cc(C)ccc2C)c(=O)c2cc(F)c(N3CCOCC3)cc21	none (no result: Rab9 prom act, NPC1 prom act, SMN2 splice up, Luc counter)
CC(=O)c1ccc(NC(=O)Cn2c(=O)oc3cc(S(=O)(=O)N4CCCCC4)ccc32)cc1	none (no result: Rab9 prom act, NPC1 prom act, Luc counter)
CC(=O)O[C@@H]1CC2C(C)(C)C(=O)C=C[C@]2(C)C2CC[C@]3(C)C(=CC[C@H]3C3CO[C@@H](C(C)(C)O)[C@H](O)C3)[C@@]21C (some centres undefined)	none (no result: Rab9 prom act, NPC1 prom act, FLuc modulator)
Cc1ccc(Cn2c(=O)c3cccnc3n(CC(=O)Nc3cc(Cl)ccc3C)c2=O)cc1	none (no result: Rab9 prom act, NPC1 prom act, Luc counter)
N#Cc1ccccc1COc1ccc(/C=C/C(=O)O)cc1	FLuc modulator 2.39µM
CN1C(=O)/C(=C2\SC(N)=NC2=O)c2ccccc21	none
C[N+](C)([O-])CCC=C1c2ccccc2CCc2ccccc21	none (no result: Rab9 prom act, NPC1 prom act, FLuc modulator)
CCOc1ccccc1NC(=O)Cn1c(=O)n(Cc2cccs2)c(=O)c2cccnc21	none (no result: Rab9 prom act, NPC1 prom act, Luc counter)
CCOC(=O)C1=C(CS(=O)(=O)c2c(C)cc(C)cc2C)NC(=O)NC1c1cccc(OC)c1 (centres undefined)	none (no result: Rab9 prom act, NPC1 prom act, Luc counter)
CCOc1ccc(NC(=O)CSc2nc3c(oc4ccccc43)c(=O)n2CCOC)cc1	none (no result: Rab9 prom act, NPC1 prom act, Luc counter)
CC1(C)Cc2nc3sc(C(=O)O)c(N)c3cc2CS1	FLuc modulator inconclusive
Cc1cc(NC(=O)c2cc(C(C)C)on2)no1	Rab9 prom act inconclusive, NPC1 prom act inconclusive, SMN2 splice up inconclusive, FLuc modulator 15.1µM
COc1cc(OC)cc(C(=O)Nn2c(C)nc3ccccc3c2=O)c1	none
COc1ccc(-c2cc(C(=O)N/N=C/c3cccnc3)c3cc(C)cc(C)c3n2)cc1	FLuc modulator 7.6µM (no result: SMN2 splice up, Luc counter)
O=C(c1cccc(F)c1)N1CCN(C(=O)c2cc(-c3ccc(Cl)cc3Cl)on2)CC1	FLuc modulator 11µM (no result: SMN2 splice up)
Cn1c(=O)c2c(nc(NCc3ccc4c(c3)OCO4)n2C)n(C)c1=O	SMN2 splice up 32µM
CN(C)c1ccc(NC(=O)Cn2nnc3sc4c(c3c2=O)CCC(C(C)(C)C)C4)cc1 (centres undefined)	SMN2 splice up inconclusive (no result: Rab9 prom act, NPC1 prom act, Luc counter)
COc1ccccc1Nc1c2c(nc3ccccc13)CCC2	none (no result: SMN2 splice up, Luc counter)
COc1ccc(-c2cc(=O)c3ccccc3s2)cc1	Rab9 prom act 0.89µM, NPC1 prom act 1.4µM, SMN2 splice up 4µM, Luc counter inconclusive, FLuc modulator 1.1µM
O=C(/C=C\c1ccc(-c2ccccc2)o1)c1ccccc1	Rab9 prom act inconclusive, NPC1 prom act inconclusive, SMN2 splice up inconclusive, FLuc modulator 6.01µM
N/C(=N\O)c1ccc(NC(=O)c2cccs2)cc1	Rab9 prom act 3.55µM, NPC1 prom act inconclusive, Luc counter inconclusive, FLuc modulator 16.9µM
COc1ccc(S(=O)(=O)N(CC(=O)NCCSc2ccccc2)c2ccc(C)cc2)cc1	none (no result: Rab9 prom act, NPC1 prom act, Luc counter)
CCC(C)NC(=O)CSc1nc2n[nH]c(C)c2c(=N)n1-c1ccc(C)c(Cl)c1 (centres undefined)	none (no result: Rab9 prom act, NPC1 prom act, SMN2 splice up, Luc counter)
Cc1cccc(C(=O)O/N=C/c2c(Cl)n(C)c3ccccc23)c1	FLuc modulator inconclusive
Cc1ccccc1CNCc1c(C(=O)O)c(C)n(Cc2ccc(F)cc2Cl)c1C	none (no result: Rab9 prom act, NPC1 prom act, Luc counter)
COc1ccc(C(=O)CSc2nnn(-c3cccc(NC(C)=O)c3)n2)cc1	Rab9 prom act inconclusive, NPC1 prom act inconclusive, FLuc modulator 17µM (no result: SMN2 splice up, Luc counter)
O=C(NCCc1cccs1)c1cccs1	Rab9 prom act 2.82µM, NPC1 prom act 2.82µM, SMN2 splice up inconclusive, FLuc modulator 13.5µM
Cc1ccc(N=C2C(=O)Nc3ccc(C)c(Br)c32)cc1	FLuc modulator 12µM (no result: SMN2 splice up, Luc counter)
O=C(C1=C[C@H](c2ccc(Br)cc2)C[C@H](OCCCCO)O1)N1CCOCC1	Rab9 prom act 0.02µM, NPC1 prom act 0.025µM (no result: SMN2 splice up, Luc counter)
CCOc1ccc(-c2cc(C(=O)N/N=C/c3cccnc3)c3ccccc3n2)cc1	Rab9 prom act inconclusive, FLuc modulator 0.38µM (no result: SMN2 splice up, Luc counter)
CCOC(=O)c1ccc(NC(=O)C2C3CCC(C3)C2C(=O)O)cc1 (centres undefined)	none
